The supplement of paper PMC11732987, “Enantioselective OTUD7B fragment discovery through chemoproteomics screening and high-throughput optimisation” (Communications Chemistry, 2025)

Columns and labels:
Experiment in all cases: log2 ratio of Biotin-Ahx-Ub-VS probe labelling (fragment/DMSO); higher = less target engagement (more negative = stronger competition), active = hit call of the paper (q ≤ 0.05, log2 ratio ≤ -1)
Settings in all cases: compound concentration: 200 uM; treatment time: 3 h
[1] = target: T1, USP19 (UniProt O94966)
T1 sequence (whole entry): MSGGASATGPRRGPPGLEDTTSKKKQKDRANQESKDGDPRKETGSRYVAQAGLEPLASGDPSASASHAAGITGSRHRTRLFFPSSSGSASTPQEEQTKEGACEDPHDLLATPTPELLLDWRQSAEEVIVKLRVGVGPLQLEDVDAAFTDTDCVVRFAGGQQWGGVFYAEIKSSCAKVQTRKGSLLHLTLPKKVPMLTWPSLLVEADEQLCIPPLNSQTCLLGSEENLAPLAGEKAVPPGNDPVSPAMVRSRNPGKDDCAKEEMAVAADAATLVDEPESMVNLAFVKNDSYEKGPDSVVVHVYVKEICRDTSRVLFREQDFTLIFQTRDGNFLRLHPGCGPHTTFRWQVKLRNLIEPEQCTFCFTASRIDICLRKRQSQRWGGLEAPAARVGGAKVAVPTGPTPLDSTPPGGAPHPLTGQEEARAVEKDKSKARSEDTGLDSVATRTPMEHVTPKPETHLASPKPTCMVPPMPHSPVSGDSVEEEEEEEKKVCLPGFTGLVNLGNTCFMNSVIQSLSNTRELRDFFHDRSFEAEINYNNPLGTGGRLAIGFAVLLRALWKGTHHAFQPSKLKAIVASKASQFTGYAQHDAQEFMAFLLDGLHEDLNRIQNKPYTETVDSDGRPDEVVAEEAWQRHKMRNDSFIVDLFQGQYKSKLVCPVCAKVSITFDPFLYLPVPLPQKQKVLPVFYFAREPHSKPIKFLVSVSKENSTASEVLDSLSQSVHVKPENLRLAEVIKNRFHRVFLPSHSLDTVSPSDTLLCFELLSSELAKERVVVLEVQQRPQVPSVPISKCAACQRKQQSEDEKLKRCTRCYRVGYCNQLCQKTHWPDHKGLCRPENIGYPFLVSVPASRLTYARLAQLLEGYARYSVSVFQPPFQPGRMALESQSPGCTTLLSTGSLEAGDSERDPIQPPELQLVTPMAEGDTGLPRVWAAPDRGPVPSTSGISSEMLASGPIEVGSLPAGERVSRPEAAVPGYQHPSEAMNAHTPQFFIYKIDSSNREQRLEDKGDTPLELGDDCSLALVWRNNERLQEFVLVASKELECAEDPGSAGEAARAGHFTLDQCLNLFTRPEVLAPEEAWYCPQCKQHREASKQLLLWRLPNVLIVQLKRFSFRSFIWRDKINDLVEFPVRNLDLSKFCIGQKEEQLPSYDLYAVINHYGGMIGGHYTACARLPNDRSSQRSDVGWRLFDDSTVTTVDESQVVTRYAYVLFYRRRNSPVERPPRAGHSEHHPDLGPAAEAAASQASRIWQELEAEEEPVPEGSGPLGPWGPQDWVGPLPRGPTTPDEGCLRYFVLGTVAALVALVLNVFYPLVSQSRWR
Method in brief: (§1)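 Fragment (200 µM) or vehicle was incubated for 3 h with triplicate HEK293T lysate samples of 495 µg, which were then treated with Biotin-Ahx-Ub-VS at 0.5 µM final for 1 h. Labelled DUBs were enriched on NeutrAvidin, digested with LysC and trypsin, and analysed by diaPASEF LC-MS/MS. Values are average log2 fragment/vehicle ratios from an unpaired t-test on global-median-normalised Spectronaut label-free quantities, using proteins with ≥2 unique peptides.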

[2] = target: T2, USP22 (UniProt Q9UPT9)
T2 sequence (whole entry): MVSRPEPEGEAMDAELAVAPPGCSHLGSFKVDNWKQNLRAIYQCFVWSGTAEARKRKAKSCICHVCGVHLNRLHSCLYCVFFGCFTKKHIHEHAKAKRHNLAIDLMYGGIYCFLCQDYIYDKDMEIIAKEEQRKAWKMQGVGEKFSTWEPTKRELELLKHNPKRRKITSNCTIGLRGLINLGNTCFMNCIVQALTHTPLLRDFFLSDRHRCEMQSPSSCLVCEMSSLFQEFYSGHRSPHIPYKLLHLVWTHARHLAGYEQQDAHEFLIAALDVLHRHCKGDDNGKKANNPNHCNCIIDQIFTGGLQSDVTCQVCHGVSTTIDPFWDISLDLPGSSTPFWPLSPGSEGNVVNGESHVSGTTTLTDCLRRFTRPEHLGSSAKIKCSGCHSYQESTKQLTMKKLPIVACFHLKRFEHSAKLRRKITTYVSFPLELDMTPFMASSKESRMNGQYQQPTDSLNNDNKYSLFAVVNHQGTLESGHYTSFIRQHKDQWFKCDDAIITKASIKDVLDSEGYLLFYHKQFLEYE
Method in brief: as §1

[3] = target: USP24 (UniProt Q9UPU5)
USP24, sequence (Q9UPU5 whole entry): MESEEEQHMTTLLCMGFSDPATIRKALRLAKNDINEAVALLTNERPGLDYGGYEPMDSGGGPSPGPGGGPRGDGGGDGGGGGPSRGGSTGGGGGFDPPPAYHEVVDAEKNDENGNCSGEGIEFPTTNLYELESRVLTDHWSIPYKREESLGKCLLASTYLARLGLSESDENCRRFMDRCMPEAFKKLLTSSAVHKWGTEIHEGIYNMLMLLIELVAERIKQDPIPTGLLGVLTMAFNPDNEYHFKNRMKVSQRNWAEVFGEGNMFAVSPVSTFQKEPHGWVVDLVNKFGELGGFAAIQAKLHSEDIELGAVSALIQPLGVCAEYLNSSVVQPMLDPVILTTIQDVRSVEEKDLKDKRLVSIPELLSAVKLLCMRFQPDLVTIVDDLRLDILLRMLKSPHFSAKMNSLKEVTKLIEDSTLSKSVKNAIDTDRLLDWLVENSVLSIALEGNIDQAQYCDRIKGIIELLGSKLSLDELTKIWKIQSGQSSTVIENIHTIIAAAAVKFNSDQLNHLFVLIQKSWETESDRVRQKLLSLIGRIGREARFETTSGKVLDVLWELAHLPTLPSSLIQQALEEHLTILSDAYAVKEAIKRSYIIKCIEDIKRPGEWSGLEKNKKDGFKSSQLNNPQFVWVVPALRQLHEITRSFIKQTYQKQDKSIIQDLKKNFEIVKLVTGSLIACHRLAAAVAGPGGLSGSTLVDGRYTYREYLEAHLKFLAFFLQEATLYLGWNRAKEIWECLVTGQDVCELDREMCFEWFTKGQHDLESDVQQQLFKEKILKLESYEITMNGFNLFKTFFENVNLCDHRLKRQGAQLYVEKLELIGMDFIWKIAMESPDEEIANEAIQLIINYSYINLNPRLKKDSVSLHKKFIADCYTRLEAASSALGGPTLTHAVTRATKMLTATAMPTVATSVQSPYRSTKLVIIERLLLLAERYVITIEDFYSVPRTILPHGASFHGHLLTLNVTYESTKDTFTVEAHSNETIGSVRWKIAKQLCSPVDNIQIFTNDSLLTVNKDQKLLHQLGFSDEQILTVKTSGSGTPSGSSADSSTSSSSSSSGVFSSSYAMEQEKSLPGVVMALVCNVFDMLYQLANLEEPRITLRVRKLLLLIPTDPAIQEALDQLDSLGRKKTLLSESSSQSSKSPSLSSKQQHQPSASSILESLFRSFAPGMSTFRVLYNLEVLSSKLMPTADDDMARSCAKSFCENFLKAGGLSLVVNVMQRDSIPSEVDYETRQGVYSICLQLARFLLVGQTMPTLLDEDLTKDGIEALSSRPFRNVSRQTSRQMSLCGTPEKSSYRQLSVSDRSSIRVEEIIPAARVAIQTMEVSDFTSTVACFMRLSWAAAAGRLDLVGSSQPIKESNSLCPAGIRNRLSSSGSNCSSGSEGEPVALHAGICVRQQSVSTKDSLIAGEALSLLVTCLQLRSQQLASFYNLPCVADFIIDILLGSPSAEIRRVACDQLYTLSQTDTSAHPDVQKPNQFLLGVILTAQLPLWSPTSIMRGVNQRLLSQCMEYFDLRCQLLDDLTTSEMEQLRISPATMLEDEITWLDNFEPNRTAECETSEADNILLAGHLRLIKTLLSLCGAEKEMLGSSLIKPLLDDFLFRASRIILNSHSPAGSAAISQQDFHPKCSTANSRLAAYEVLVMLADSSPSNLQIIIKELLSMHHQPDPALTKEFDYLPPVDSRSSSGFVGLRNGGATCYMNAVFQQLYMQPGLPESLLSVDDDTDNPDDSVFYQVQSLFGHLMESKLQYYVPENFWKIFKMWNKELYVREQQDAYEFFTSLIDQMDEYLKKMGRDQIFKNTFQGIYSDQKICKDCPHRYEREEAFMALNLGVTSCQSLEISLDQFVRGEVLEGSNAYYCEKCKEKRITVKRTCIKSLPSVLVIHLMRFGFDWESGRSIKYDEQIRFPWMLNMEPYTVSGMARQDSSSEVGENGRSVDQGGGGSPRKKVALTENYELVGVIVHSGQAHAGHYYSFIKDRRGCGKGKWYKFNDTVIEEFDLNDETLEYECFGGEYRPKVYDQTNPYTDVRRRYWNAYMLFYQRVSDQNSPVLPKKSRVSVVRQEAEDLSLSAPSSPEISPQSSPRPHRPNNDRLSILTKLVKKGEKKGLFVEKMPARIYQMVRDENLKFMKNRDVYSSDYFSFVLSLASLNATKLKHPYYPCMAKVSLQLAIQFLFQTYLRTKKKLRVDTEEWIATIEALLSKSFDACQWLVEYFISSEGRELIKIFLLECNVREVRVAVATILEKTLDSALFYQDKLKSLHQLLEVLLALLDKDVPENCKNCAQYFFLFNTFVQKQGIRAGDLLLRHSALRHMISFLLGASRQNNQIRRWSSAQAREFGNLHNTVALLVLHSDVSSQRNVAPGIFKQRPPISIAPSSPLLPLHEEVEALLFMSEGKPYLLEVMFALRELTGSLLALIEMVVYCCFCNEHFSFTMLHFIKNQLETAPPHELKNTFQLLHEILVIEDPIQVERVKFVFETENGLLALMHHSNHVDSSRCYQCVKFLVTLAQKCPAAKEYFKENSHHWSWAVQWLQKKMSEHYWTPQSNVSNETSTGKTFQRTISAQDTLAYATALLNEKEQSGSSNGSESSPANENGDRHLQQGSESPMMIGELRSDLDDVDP
Method in brief: as §1

[4] = target: T3, USP25 (UniProt Q9UHP3)
T3 sequence (whole entry): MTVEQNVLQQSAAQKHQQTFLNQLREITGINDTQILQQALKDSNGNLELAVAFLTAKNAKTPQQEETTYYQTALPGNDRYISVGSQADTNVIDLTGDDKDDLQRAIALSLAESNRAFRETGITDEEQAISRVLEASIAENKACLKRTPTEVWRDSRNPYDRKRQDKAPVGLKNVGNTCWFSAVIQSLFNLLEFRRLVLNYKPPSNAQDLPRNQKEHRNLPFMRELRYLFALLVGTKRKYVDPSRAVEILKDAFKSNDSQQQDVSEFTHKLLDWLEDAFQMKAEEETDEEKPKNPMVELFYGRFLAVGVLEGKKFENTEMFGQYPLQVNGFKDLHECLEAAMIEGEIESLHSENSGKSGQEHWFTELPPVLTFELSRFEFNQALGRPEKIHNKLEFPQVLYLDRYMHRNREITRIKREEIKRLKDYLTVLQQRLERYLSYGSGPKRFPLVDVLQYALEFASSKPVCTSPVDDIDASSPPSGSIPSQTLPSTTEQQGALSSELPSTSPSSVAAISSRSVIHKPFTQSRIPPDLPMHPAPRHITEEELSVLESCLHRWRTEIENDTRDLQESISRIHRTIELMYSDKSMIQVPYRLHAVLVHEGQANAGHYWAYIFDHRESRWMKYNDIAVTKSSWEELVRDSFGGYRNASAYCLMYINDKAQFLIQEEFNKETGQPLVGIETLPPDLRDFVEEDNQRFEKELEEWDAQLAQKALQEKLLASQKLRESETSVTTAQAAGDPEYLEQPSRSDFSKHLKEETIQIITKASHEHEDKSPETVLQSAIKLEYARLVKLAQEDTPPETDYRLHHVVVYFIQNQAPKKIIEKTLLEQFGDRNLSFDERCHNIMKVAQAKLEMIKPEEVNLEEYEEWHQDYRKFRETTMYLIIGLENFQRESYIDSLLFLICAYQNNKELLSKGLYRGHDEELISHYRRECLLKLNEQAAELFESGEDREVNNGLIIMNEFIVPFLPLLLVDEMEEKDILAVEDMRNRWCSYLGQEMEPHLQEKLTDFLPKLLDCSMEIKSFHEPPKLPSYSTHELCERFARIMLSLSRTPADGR
Method in brief: as §1

[5] = target: T4, USP28 (UniProt Q96RU2)
T4 sequence (whole entry): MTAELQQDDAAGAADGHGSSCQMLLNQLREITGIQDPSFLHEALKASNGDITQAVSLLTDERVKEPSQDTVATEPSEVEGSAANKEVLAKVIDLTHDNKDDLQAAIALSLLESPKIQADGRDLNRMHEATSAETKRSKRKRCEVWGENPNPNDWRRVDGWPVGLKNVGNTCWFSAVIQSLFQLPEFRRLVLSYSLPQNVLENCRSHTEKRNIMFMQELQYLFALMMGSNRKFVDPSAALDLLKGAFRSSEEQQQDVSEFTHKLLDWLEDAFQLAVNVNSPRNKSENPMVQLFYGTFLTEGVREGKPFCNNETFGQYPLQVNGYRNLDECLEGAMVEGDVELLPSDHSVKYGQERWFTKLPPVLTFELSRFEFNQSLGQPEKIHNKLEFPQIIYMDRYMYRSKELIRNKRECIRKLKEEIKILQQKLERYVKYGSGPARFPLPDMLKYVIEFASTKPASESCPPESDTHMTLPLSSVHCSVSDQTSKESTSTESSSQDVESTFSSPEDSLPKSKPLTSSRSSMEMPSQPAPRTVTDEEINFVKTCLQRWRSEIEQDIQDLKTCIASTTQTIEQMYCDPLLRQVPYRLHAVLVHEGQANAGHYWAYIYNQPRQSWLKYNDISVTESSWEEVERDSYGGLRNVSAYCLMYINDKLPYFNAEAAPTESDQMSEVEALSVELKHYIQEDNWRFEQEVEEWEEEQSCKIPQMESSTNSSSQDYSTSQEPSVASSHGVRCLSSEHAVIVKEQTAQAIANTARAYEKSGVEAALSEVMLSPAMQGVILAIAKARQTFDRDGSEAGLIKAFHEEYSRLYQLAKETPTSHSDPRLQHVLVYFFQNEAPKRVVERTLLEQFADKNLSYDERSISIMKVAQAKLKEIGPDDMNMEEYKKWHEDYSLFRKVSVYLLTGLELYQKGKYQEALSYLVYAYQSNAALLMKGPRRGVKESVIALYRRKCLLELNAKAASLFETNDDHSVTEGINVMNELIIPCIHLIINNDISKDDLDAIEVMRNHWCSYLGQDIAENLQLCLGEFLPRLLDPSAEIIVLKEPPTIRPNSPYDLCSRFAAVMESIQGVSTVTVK
Method in brief: as §1

Measured: log2 ratio of Biotin-Ahx-Ub-VS probe labelling

Cc1nc(CNC(=O)CCl)c2ccccn12.Cl
inactive: [1] -0.106 | [2] 0.0129 | [3] -0.108 | [4] -0.0552 | [5] -0.23
